Assay results published in PubChem BioAssay (Tox21).
Results filed as inconclusive are left out. Where a call stands in place of a potency, no number is given. Activity calls are given as the source filed them. Unless noted, calls come from the whole dose curve; as a rule, active = well fitted curve in the direction sought with a large enough effect in the repeat runs; inconclusive = weak or mixed curves; inactive = no such curve, though single readings can be large; an effect the other way counts as inactive or inconclusive.

Tests used:
[1] = qHTS assay to identify aromatase inhibitors - cell viability counter screen (AID 743084);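 note: cells stimulated with testosterone during compound exposure; nearly all actives have a fitted effect of over 55% in size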
[2] = target: Aryl hydrocarbon receptor (Homo sapiens) (UniProt P35869); assay: qHTS assay to identify small molecule that activate the aryl hydrocarbon receptor (AhR) signaling pathway (AID 743085); note: nearly all actives have a fitted effect of over 15% in size; note: potency is the fitted concentration of half-maximal effect;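 for activation: HG2L7.5c1 human HepG2 liver cells with stably integrated DRE-driven firefly reporter; series mostly up to about 70 µM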
Chain of Aryl hydrocarbon receptor (Homo sapiens) (P35869 whole entry, looked up): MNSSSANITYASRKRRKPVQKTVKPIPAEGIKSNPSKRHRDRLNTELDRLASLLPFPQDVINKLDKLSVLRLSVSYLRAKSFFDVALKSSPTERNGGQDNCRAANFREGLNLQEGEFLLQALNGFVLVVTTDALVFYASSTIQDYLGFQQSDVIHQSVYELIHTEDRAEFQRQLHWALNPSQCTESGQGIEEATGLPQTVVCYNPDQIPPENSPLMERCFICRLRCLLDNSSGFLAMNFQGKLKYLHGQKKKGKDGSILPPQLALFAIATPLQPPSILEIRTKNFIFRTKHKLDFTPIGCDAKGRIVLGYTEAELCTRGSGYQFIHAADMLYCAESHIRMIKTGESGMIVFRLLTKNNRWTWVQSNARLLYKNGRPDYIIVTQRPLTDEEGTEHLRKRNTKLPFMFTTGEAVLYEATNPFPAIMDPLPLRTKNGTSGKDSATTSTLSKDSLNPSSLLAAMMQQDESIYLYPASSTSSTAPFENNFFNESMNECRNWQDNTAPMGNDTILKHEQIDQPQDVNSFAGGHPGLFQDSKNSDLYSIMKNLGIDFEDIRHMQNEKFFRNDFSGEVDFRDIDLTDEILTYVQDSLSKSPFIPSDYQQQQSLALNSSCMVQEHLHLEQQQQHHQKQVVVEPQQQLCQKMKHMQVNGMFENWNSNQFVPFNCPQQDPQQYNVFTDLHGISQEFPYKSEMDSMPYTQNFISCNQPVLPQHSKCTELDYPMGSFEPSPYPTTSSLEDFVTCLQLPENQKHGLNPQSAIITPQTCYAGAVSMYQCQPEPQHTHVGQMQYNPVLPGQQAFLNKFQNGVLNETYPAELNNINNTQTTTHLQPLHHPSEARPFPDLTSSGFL
Outline: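 Measured in HG2L7.5c1 cells: CellTiter-Fluor signal (30 min incubation, 37C) for viability, then luciferase luminescence (30 min, room temperature). Compound contact time was 24 h at 37C, following a 5 h pre-incubation.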

[3] = qHTS assay to identify small molecule that activate the aryl hydrocarbon receptor (AhR) signaling pathway - cell viability counter screen (AID 743086);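 note: HepG2 liver cells carrying the AhR DRE luciferase reporter; series mostly up to about 70 µM; nearly all actives have a fitted effect of over 45% in size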
Outline: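 HepG2-AhR-luc (HG2L7.5c1) cells, 4000/well, treated 24 h at 37 C with compound; viability measured as CellTiter-Fluor fluorescence after 30 min in the same wells as the luciferase read.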

[4] = target: Peroxisome proliferator-activated receptor gamma (Homo sapiens) (UniProt P37231); assay: qHTS assay to identify small molecule agonists of the peroxisome proliferator-activated receptor gamma (PPARg) signaling pathway (AID 743094; active = well fitted activation curve with a large enough effect in the signal ratio in the repeat runs, not every such curve was filed as active; the % refers to the signal ratio)
Chain of Peroxisome proliferator-activated receptor gamma (Homo sapiens) (P37231 whole entry, looked up): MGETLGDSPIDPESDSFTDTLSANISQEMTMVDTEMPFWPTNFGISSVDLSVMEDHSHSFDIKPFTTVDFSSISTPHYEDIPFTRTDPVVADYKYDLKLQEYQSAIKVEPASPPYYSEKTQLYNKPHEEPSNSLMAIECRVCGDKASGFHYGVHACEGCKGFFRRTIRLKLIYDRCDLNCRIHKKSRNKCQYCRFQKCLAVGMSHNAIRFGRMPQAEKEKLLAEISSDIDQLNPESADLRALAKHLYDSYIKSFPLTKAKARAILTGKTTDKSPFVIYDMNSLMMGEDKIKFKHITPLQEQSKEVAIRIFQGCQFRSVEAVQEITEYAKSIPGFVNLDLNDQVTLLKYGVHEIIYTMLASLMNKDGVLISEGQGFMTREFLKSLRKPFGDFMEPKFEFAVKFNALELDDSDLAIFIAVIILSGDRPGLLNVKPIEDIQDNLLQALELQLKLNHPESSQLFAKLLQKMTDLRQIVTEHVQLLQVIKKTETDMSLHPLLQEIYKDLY
Outline: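 Fluorescence-based beta-lactamase readout in HEK293H PPARg UAS-bla cells after 17 h compound exposure (37C) and 1 h B/G FRET substrate incubation at room temperature.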

[5] = target: Peroxisome proliferator-activated receptor gamma (Homo sapiens) (UniProt P37231); assay: qHTS assay to identify small molecule antagonists of the peroxisome proliferator-activated receptor gamma (PPARg) signaling pathway (AID 743191; calls by dose curve; note: series mostly up to about 63 µM; nearly all actives have a fitted effect of over 30% in size)
Outline: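 GeneBLAzer PPARg UAS-bla HEK293H cells, 5 h post-plating, exposed to compounds 17 h at 37C. LiveBLAzer B/G FRET substrate added for 1 h at room temperature; beta-lactamase reporter read by fluorescence intensity.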

[6] = qHTS assay for small molecule agonists of the antioxidant response element (ARE) signaling pathway (AID 743202; active = well fitted activation curve with a large enough effect in the signal ratio in the repeat runs, not every such curve was filed as active; the % refers to the signal ratio; note: potency is the fitted concentration of half-maximal effect)
Outline: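 HepG2 ARE-bla cells; 16 h treatment at 37 C; FRET-based beta-lactamase fluorescence read after 2 h substrate incubation at room temperature.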

[7] = qHTS assay for small molecule agonists of the antioxidant response element (ARE) signaling pathway - cell viability counter screen (AID 743203; calls by dose curve; note: nearly all actives have a fitted effect of over 55% in size)
Outline: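 Parallel cytotoxicity read-out for the ARE-bla screen: HepG2 reporter cells, 16 hrs with compounds, then CellTiter-Glo luminescence.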

[8] = qHTS assay for small molecule activators of the heat shock response signaling pathway - cell viability counter screen (AID 743209); note: nearly all actives have a fitted effect of over 50% in size
Outline: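 To flag cytotoxic compounds, HSE-bla HeLa cells plated at 1500 cells/well were dosed for 5 h at 37 C, followed by the reporter FRET read and then CellTiter-Glo, with luminescence recorded 30 min after reagent addition.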

[9] = qHTS assay for small molecule activators of the heat shock response signaling pathway (AID 743210; active = well fitted activation curve with a large enough effect in the signal ratio in the repeat runs, with a control signal flat, not every such curve was filed as active; the % refers to the signal ratio;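 note: HeLa cells with beta-lactamase reporter driven by heat shock elements; series mostly up to about 63 µM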)
Outline: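 Following overnight attachment, HSE-bla HeLa cells received test compounds for 5 h at 37 C; beta-lactamase activity was then detected via FRET substrate fluorescence.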

[10] = qHTS assay to identify small molecule agonists of the peroxisome proliferator-activated receptor delta (PPARd) signaling pathway - cell viability counter screen (AID 743211); note: nearly all actives have a fitted effect of over 55% in size
Outline: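 Following 5 h plating at 37 C and 5% CO2, PPARd UAS-bla HEK293H cells took up test compounds for 17 h. Viability was quantified by luminescence 30 min after CellTiter-Glo addition at room temperature.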

[11] = target: Peroxisome proliferator-activated receptor delta (Homo sapiens) (UniProt Q03181); assay: qHTS assay to identify small molecule agonists of the peroxisome proliferator-activated receptor delta (PPARd) signaling pathway (AID 743212; calls by dose curve)
Chain of Peroxisome proliferator-activated receptor delta (Homo sapiens) (Q03181 whole entry, looked up): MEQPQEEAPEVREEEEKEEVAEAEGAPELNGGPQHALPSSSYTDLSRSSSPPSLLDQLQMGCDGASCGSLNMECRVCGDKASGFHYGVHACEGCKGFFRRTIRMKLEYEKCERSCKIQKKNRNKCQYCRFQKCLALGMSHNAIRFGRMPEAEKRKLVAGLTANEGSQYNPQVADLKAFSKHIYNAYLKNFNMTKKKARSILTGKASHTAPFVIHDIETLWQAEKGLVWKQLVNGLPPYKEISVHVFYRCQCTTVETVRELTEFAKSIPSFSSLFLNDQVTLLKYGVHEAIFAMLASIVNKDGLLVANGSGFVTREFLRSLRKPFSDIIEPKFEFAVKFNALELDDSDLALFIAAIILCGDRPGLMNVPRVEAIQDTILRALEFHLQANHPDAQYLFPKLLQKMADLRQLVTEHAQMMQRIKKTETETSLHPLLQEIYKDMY
Outline: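 Tox21 library screened in GeneBLAzer PPARd UAS-bla HEK293H cells. After compound treatment at 37 C, a FRET-based beta-lactamase substrate was applied for 2 h and fluorescence recorded.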

[12] = qHTS assay to identify small molecule antagonists of the peroxisome proliferator-activated receptor delta (PPARd) signaling pathway - cell viability counter screen (AID 743213); note: nearly all actives have a fitted effect of over 50% in size
Outline: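 CellTiter-Glo was added to PPARd-bla HEK293H wells following 17 h compound treatment in the presence of 300 nM L165041. Luminescence was recorded after 30 min at room temperature.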

[13] = target: Peroxisome proliferator-activated receptor delta (Homo sapiens) (UniProt Q03181); assay: qHTS assay to identify small molecule antagonists of the peroxisome proliferator-activated receptor delta (PPARd) signaling pathway (AID 743215; active = well fitted inhibition curve with a large enough effect in the signal ratio in the repeat runs, not every such curve was filed as active; the % refers to the signal ratio;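 note: cells stimulated with agonist L165041 at 300 nM final during compound exposure; series mostly up to about 62 µM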)
Outline: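 Screen format: qHTS, antagonist mode. HEK293H PPARd-bla cells received compound and 300 nM L165041 (final), 17 h, 37 C. Beta-lactamase detected via FRET substrate fluorescence, 2 h, room temperature.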

[14] = qHTS assay to identify small molecule antagonists of the farnesoid-X-receptor (FXR) signaling pathway - cell viability counter screen (AID 743221; active = well fitted cell-killing curve with a large enough effect in the repeat runs, not every such curve was filed as active; note: nearly all actives have a fitted effect of over 50% in size)
Outline: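 Compound effects on cell number were measured as CellTiter-Glo luminescence in HEK 293T cells expressing FXR-UAS-bla, after 16 h at 37 C with 50 uM CDCA (final).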

[15] = target: Vitamin D3 receptor (Homo sapiens) (UniProt P11473); assay: qHTS assay to identify small molecule agonists of the vitamin D receptor (VDR) signaling pathway (AID 743222; calls by dose curve)
Chain of Vitamin D3 receptor (Homo sapiens) (P11473 whole entry, looked up): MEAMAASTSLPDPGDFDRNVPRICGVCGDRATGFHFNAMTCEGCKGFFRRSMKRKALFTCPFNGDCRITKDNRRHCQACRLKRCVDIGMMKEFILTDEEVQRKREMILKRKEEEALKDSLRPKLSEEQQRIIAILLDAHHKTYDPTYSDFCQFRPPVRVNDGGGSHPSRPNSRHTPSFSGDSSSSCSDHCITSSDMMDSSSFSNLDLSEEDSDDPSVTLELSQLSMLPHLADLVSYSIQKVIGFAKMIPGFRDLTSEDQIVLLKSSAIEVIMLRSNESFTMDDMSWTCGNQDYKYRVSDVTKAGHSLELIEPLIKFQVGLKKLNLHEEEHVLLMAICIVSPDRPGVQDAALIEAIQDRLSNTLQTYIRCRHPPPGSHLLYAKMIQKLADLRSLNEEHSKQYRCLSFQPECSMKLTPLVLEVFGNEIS
Outline: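 Using LiveBLAzer B/G FRET detection, agonism was scored in VDR-bla cells exposed overnight (16 h, 37C) to DMSO-dissolved compounds; substrate incubation was 2 h at room temperature.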

[16] = qHTS assay to identify small molecule antagonists of the peroxisome proliferator-activated receptor gamma (PPARg) signaling pathway - cell viability counter screen (AID 743194); conditions: Potency: co-treated with 50 nM rosiglitazone; note: nearly all actives have a fitted effect of over 55% in size
Outline: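 Cytotoxicity counter screen in PPARg-bla HEK293H cells, same wells as reporter assay. Compounds plus 50 nM rosiglitazone (final) for 17 h at 37 C, then viability read by CellTiter-Glo luminescence.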

[17] = qHTS assay to identify small molecule agonists of the farnesoid-X-receptor (FXR) signaling pathway - cell viability counter screen (AID 743218); note: nearly all actives have a fitted effect of over 45% in size
Outline: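 Same-well cytotoxicity check on FXR-UAS-bla HEK 293T cells: 5 h attachment, 16 h compound at 37 C, CellTiter-Glo luminescence read at room temperature after 30 min.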

[18] = target: Vitamin D3 receptor (Homo sapiens) (UniProt P11473); assay: qHTS assay to identify small molecule antagonists of the vitamin D receptor (VDR) signaling pathway (AID 743223; active = well fitted inhibition curve with a large enough effect in the signal ratio in the repeat runs, not every such curve was filed as active; the % refers to the signal ratio)
Outline: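 Beta-lactamase activity in VDR-bla cells is measured by FRET substrate fluorescence (2 h, room temperature) after cells spend 16 h at 37C with test compound and 3 nM final 1alpha,25-dihydroxyvitamin D3.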

[19] = target: Bile acid receptor (Homo sapiens) (UniProt Q96RI1); assay: qHTS assay to identify small molecule antagonists of the farnesoid-X-receptor (FXR) signaling pathway (AID 743217; active = well fitted inhibition curve with a large enough effect in the signal ratio in the repeat runs, not every such curve was filed as active; the % refers to the signal ratio)
Chain of Bile acid receptor (Homo sapiens) (Q96RI1 whole entry, looked up): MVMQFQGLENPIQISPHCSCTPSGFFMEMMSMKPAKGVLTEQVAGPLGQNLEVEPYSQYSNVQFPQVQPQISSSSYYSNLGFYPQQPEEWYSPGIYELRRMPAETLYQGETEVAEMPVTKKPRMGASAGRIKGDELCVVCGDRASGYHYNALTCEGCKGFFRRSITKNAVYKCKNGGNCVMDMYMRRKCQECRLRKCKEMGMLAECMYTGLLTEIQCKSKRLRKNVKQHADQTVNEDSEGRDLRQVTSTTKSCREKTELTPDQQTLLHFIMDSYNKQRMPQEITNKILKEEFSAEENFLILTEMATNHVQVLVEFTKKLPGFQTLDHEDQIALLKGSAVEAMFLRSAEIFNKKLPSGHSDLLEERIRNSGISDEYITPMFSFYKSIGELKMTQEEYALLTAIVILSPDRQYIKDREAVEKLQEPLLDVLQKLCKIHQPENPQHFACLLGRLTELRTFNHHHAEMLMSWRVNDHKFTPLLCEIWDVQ
Outline: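 Quantitative HTS, beta-lactamase reporter format: FXR-UAS-bla HEK 293T cells co-treated 16 h at 37 °C with compounds and 50 uM final chenodeoxycholic acid, then read by B/G FRET fluorescence.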

[20] = target: Bile acid receptor (Homo sapiens) (UniProt Q96RI1); assay: qHTS assay to identify small molecule agonists of the farnesoid-X-receptor (FXR) signaling pathway (AID 743220; active = well fitted activation curve with a large enough effect in the signal ratio in the repeat runs, not every such curve was filed as active; the % refers to the signal ratio)
Outline: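 FXR-UAS-bla HEK 293T cells carrying a UAS-driven beta-lactamase reporter were plated for 5 h at 37C/5% CO2, then exposed to DMSO-dissolved Tox21 10K compounds for 16 h at 37C. A LiveBLAzer B/G FRET substrate was loaded for 2 h at room temperature before fluorescence reading.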

SMILES	Potency [1]	Potency [2]	outcome [3]	outcome [4]	Potency [5]	Potency [6]	Potency [7]	Potency [8]	outcome [9]	Potency [10]	outcome [11]	outcome [12]	outcome [13]	outcome [14]	outcome [15]	Potency [16]	Potency [17]	outcome [18]	Potency [19]	outcome [20]
N#Cc1ccncc1	inactive	inactive	inactive	inactive	inactive	inactive	inactive	inactive	inactive	inactive	inactive	inactive	inactive	inactive	inactive					
CCOc1nc(C(Cl)(Cl)Cl)ns1	inactive	inactive	inactive	inactive		inactive	inactive	inactive	inactive	inactive	inactive	inactive	inactive	inactive	inactive	inactive	inactive	inactive		
N#CC(Cl)(Cl)Cl	inactive	inactive	inactive	inactive	inactive	inactive	inactive		inactive	inactive	inactive	inactive	inactive	inactive		inactive			inactive	inactive
O=C(N[C@H]1CN2CCC1CC2)c1cc2ccoc2cn1	inactive	inactive	inactive	inactive	inactive		inactive	inactive	inactive	inactive	inactive	inactive				inactive	inactive			
CCS(=O)(=O)C(C)(C)S(=O)(=O)CC	inactive	inactive	inactive	inactive		inactive	inactive	inactive	inactive	inactive		inactive		inactive	inactive	inactive	inactive	inactive	inactive	inactive
CCOP(=S)(OCC)Oc1ncn(-c2ccccc2)n1	inactive	24.3 µM (active)	inactive	inactive	inactive		inactive	inactive	inactive	inactive		inactive		inactive	inactive	inactive		inactive	inactive	inactive
OC(c1ccccc1)(c1ccccc1)C1CCNCC1	inactive	inactive	inactive	inactive	inactive		inactive	inactive	inactive	inactive				inactive		inactive	inactive		inactive	inactive
CC(=O)[C@H]1CC[C@H]2[C@@H]3CC[C@H]4C[C@H](O)CC[C@]4(C)[C@H]3C(=O)C[C@]12C	inactive	inactive	inactive	inactive	inactive		inactive	inactive	inactive	inactive	inactive		inactive	inactive	inactive	inactive	inactive		inactive	inactive
Cc1cc(C)nc(Nc2ccccc2)n1	inactive	48.6 µM (active)	inactive	inactive	inactive	inactive	inactive	inactive		inactive	inactive		inactive		inactive	inactive	inactive	inactive		
CCC/C(=N\OCC)C1=C(O)CC(CC(C)SCC)CC1=O (stereo not drawn)	inactive	inactive	inactive	inactive	inactive		inactive	inactive		inactive	inactive	inactive			inactive	inactive	inactive			
C=C(C)CN(CC)c1c([N+](=O)[O-])cc(C(F)(F)F)cc1[N+](=O)[O-]	inactive	inactive	inactive	inactive	inactive	inactive	inactive	inactive	inactive	inactive	inactive	inactive	inactive		inactive		inactive			
Cc1cnc[nH]1	inactive	inactive	inactive	inactive	inactive	inactive	inactive	inactive	inactive	inactive	inactive	inactive	inactive	inactive	inactive		inactive		inactive	inactive
CC(COc1ccc(Oc2ccccc2)cc1)Oc1ccccn1 (stereo not drawn)	inactive	inactive	inactive	inactive	inactive	48.5 µM (active)	inactive	inactive		inactive			inactive	inactive	inactive	inactive		inactive	inactive	inactive
CCN(Cc1ccc(Cl)nc1)/C(=C/[N+](=O)[O-])NC	inactive	inactive	inactive	inactive		inactive	inactive	inactive	inactive	inactive	inactive	inactive	inactive	inactive	inactive	inactive	inactive	inactive		
COc1ccc2c(c1OC)CN1CCc3cc4c(cc3C1C2)OCO4 (stereo not drawn)	inactive	0.403 µM (active)	inactive	inactive	inactive		inactive	inactive	inactive			inactive		inactive	inactive	inactive	inactive	inactive		
C[C@]1(O)CC[C@H]2[C@@H]3CCC4=CC(=O)CC[C@]4(C)[C@@]3(F)[C@@H](O)C[C@@]21C	inactive	inactive	inactive	inactive	inactive		inactive	inactive	inactive	inactive				inactive					inactive	inactive
O=[N+]([O-])c1cccc2c([N+](=O)[O-])cccc12	inactive	inactive	inactive	inactive	inactive	3.88 µM (active)	inactive		inactive	inactive	inactive	inactive	inactive	inactive		inactive	inactive			
CC(N)=S	inactive	inactive	inactive	inactive	inactive	inactive	inactive	inactive		inactive		inactive	inactive	inactive	inactive	inactive	inactive	inactive	inactive	inactive
